Experiment [1] concerns the target PEG-3 (UniProt Q6IN02). In words: inhibition of PEG-3 promoter-driven reporter – cell-based, HeLa, luciferase, CREF/GAPDH counter-screen panel, dose response (AID 624167). As to conditions: CREF/GAPDH counter-screens; HeLa PEG-Prom luciferase reporter, overnight, run 1, dose range 1, at 100 µM (top of the series) unless noted; in the data active means activity above about 50%; inactive means the rest.
In experiment [2] the target is PEG-3 (UniProt Q6IN02). Described as above. As to conditions: CREF/GAPDH counter-screens; HeLa PEG-Prom luciferase reporter, overnight, run 2, dose range 1, at 100 µM (top of the series) unless noted.
Chain of PEG-3 (Q6IN02 whole entry, looked up): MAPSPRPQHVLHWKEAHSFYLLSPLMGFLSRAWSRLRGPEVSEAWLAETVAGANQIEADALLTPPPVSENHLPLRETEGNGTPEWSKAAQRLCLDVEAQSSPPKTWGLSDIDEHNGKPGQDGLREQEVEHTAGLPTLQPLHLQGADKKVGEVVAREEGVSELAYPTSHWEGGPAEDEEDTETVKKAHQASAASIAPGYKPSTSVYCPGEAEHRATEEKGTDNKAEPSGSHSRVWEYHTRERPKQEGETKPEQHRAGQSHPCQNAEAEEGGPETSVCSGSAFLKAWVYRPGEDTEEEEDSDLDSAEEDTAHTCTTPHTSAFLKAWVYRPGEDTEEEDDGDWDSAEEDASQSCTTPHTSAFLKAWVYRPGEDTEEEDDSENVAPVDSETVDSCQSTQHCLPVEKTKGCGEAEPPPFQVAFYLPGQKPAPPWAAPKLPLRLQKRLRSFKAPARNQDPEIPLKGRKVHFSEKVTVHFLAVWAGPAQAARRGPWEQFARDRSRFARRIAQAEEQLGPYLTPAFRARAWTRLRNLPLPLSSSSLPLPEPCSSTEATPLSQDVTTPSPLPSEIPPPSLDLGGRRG
For experiment [3], the system named is Rat fibroblasts (CREF). The experiment is described as above. As to conditions: CREF/GAPDH counter-screens; run 1, dose range 1, at 100 µM (top of the series).
Experiment [4] has as its system Rat fibroblasts (CREF). Described as above. As to conditions: CREF/GAPDH counter-screens; run 2, dose range 1, at 100 µM (top of the series).
Experiment [5] deals with Tumor necrosis factor receptor superfamily member 10B (Homo sapiens) (UniProt O14763). Nature of the experiment: viability loss of caspase-8 NB7 cells with TRAIL – with/without TRAIL, luminescence panel, confirmation (AID 651596). As to conditions: NB7 neuroblastoma + caspase-8, TRAIL sensitization, NB7 Caspase-8, with TRAIL, mean of runs, at 10 µM, stronger effect = higher value.
Chain of Tumor necrosis factor receptor superfamily member 10B (Homo sapiens) (O14763 whole entry, looked up): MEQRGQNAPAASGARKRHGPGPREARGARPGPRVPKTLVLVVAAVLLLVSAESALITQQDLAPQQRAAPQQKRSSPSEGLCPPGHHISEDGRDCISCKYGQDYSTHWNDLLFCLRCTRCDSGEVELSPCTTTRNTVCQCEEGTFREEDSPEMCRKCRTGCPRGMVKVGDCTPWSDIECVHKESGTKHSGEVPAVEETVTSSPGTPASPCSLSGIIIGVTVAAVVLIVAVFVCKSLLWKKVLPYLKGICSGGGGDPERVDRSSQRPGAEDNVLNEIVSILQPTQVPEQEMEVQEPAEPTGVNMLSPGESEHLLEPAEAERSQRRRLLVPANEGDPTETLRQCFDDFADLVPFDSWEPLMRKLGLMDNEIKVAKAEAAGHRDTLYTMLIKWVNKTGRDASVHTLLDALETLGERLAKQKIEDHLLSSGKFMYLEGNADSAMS
Assay in experiment [6]: as above
To be noted: NB7 neuroblastoma + caspase-8, without TRAIL, NB7 Caspase-8, without TRAIL, mean of runs, at 10 µM.

Experiment [7] in a line: NFkB reporter suppression in cystic fibrosis bronchial cells – cell-based, uHTS hits, panel, cytotoxicity readout, dose response (AID 624344). As to conditions: CF bronchial epithelial cells, PAF-induced NFkB reporter inhibition, with PAF, run 1; at 79 µM (top of the series) unless noted.
Assay in experiment [8]: as above
To be noted: CF bronchial epithelial cells, PAF-induced NFkB reporter inhibition, with PAF, run 2; at 79 µM (top of the series) unless noted.

The structures appear in SMILES notation.

On to `O=c1cc(-c2ccc(O)cc2)oc2ccc3ccccc3c12`, for which the inhibition with PEG-3 [1] is 99.4%; with PEG-3 [2], 101%; in the experiment with Rat fibroblasts (CREF) [3], 98.1%; in the experiment on Rat fibroblasts (CREF) [4], 97.1%.
For `COc1cccc(NC(=O)c2nc(S(C)(=O)=O)ncc2Cl)c1`, the inhibition in the experiment with PEG-3 [1] was 99.3%; with PEG-3 [2] it was 101%; in the experiment with Rat fibroblasts (CREF) [3] it was 99.4%; with Rat fibroblasts (CREF) [4], 99.1%. Moreover, the activity in experiment [5] was 13.1%; in experiment [6] it was 19.6%.
Regarding `O=C(CN1C(=O)c2ccccc2S1(=O)=O)c1ccc2c(c1)OCCO2`, the inhibition in the experiment with PEG-3 [1] came out at 102%; with PEG-3 [2], 101%; in the experiment with Rat fibroblasts (CREF) [3] it was 95.2%; in the experiment with Rat fibroblasts (CREF) [4] it was 96%.
Taken in the same sequence, the figures for `CC1CCCN(c2ncnc3c2cnn3-c2ccc(Cl)cc2)C1` (stereo unspecified) were 98.9%, 98%, 94% and 96.6%.
On to `CC(C)(C)C(=O)Nc1ccc(NC(=O)c2ccco2)nc1`, for which the inhibition was found to be 102% with PEG-3 [1], 101% in the experiment with PEG-3 [2], 100% in the experiment with Rat fibroblasts (CREF) [3] and 100% with Rat fibroblasts (CREF) [4]. The results for the activity in experiment [5] and in experiment [6] were 98.7% and 98.5%, respectively.
Turning to `CN1CCN(c2ccc(-c3ccc4ccccc4n3)cc2)CC1`, the inhibition in the experiment with PEG-3 [1] was 99.5%; with PEG-3 [2], 101%; with Rat fibroblasts (CREF) [3] it was 98.1%; in the experiment on Rat fibroblasts (CREF) [4], 98.6%. Further, the activity in experiment [5] was 88.5%; in experiment [6], 84.3%.
With `COc1ccc2c(c1)sc1nc(-c3ccccc3)cn12`, the inhibition stood at 100% with PEG-3 [1], 97.3% with PEG-3 [2], 98.8% in the experiment on Rat fibroblasts (CREF) [3] and 98.5% in the experiment on Rat fibroblasts (CREF) [4].
For `CC(=O)c1ccc(-c2cnc3c(NC=O)cc(-c4ccccc4Oc4ccccc4)cn23)cc1`, in that order: 38.3%, 56.6%, -25.1% and 94.9%.
Turning to `CS(=O)(=O)Nc1cccc(NC(=O)C2Cc3c(-c4cccc(F)c4)ccnc3O2)c1` (stereo unspecified), the inhibition with PEG-3 [1] is 77.9% [run 1, dose range 1, at 50 µM]; with PEG-3 [2] it was 85.4%; in the experiment on Rat fibroblasts (CREF) [3], 17.8%; in the experiment on Rat fibroblasts (CREF) [4], 29%. The activity came out at 75.5% in experiment [5] and 73.2% in experiment [6].
As for `CC(=O)c1cccc(-c2ccnc3c2CC(C(=O)Nc2cccc(NS(C)(=O)=O)c2)O3)c1` (stereo unspecified), the inhibition with PEG-3 [1] turned out to be 58%; in the experiment with PEG-3 [2], 65%; with Rat fibroblasts (CREF) [3] it was 30%; in the experiment on Rat fibroblasts (CREF) [4], 47.2%. Besides, the figures for the activity in experiment [5] and in experiment [6] were 74.9% and 73.6%, respectively.
As to `Cc1cc(Br)ccc1NC(=O)CNC(=O)Cn1ncc(Cl)c(Cl)c1=O`, the inhibition in the experiment with PEG-3 [1] was 99.8%; in the experiment with PEG-3 [2] it was 94.5%; in the experiment on Rat fibroblasts (CREF) [3], 48.9%; with Rat fibroblasts (CREF) [4], 96.9%.
With `COc1cc(CNCCCN2CCOCC2)cc(Br)c1OCc1ccc(Cl)cc1`, the inhibition was 99.2% in the experiment with PEG-3 [1], 101% with PEG-3 [2], 100% in the experiment with Rat fibroblasts (CREF) [3] and 99.1% with Rat fibroblasts (CREF) [4].
With `CC(=O)NC(c1ccc(N(C)C)cc1)c1cc(Cl)c2cccnc2c1O` (stereo unspecified), the inhibition in the experiment with PEG-3 [1] is 76.1%; with PEG-3 [2], 88.8%; in the experiment with Rat fibroblasts (CREF) [3], -10.5%; in the experiment with Rat fibroblasts (CREF) [4], 94.6%.
For `CC(=O)N1CCCC(c2cc(C(=O)Nc3ccccc3)no2)C1` (stereo unspecified), in that order: 100%, 90.2%, 93.1% and 92%.
For `Cc1ccc2nc(C)cc(Nc3ccc([N+](=O)[O-])cc3)c2c1`, in that order: 102%, 101%, 98.1% and 98.9%.
Regarding `O=C1c2cccc3cc([N+](=O)[O-])cc(c23)C(=O)N1CCN1CCCC1`, the inhibition in the experiment with PEG-3 [1] is 102%; in the experiment with PEG-3 [2] it was 99.1%; with Rat fibroblasts (CREF) [3], 80.3%; in the experiment on Rat fibroblasts (CREF) [4] it was 83%. For the same molecule, the figures for the activity in experiment [5] and in experiment [6] were 41.1% and 67.3%, respectively.
As to `O=C(N/N=C/c1sc(N2CCOCC2)nc1-c1ccccc1)c1cccc(S(=O)(=O)N2CCCC2)c1`, the inhibition was 63.5% with PEG-3 [1], 53.5% with PEG-3 [2], -19% with Rat fibroblasts (CREF) [3] and 87.5% with Rat fibroblasts (CREF) [4].
For `O=C(O)c1ccc(N/N=C/c2ccc(OC(=O)c3cccc(Cl)c3)cc2)cc1`, in that order: 101%, 99.4%, 46.5% and 40%.
Consider `CCC(=O)NC(c1cccs1)c1cc(Cl)c2cccnc2c1O` (stereo unspecified), for which the inhibition in the experiment with PEG-3 [1] was 100%; in the experiment with PEG-3 [2] it was 99.5%; in the experiment on Rat fibroblasts (CREF) [3], 38.2%; with Rat fibroblasts (CREF) [4], 97.6%.
In the case of `COc1cccc(OC)c1C(=O)Nc1cc(C)nn1-c1nc2ccccc2[nH]1`, the inhibition in the experiment with PEG-3 [1] worked out at 37.6%; with PEG-3 [2], 65.1%; with Rat fibroblasts (CREF) [3], 2.09%; in the experiment with Rat fibroblasts (CREF) [4] it was 12.6%; in experiment [7], 111%; in experiment [8], 101%.
Consider `COc1ccc(N(C(=O)CCl)C(C(=O)NC2CCCCC2)c2cccnc2)cc1` (stereo unspecified), for which the inhibition in the experiment with PEG-3 [1] was determined as 99.1%; with PEG-3 [2] it was 102%; in the experiment with Rat fibroblasts (CREF) [3], 97.1%; in the experiment with Rat fibroblasts (CREF) [4] it was 94.1%. Besides, the activity in experiment [5] stood at 99.5%; in experiment [6], 98.7%.
`C(=NNc1ccc2ccccc2n1)c1ccccn1`: the inhibition was found to be 99% in the experiment with PEG-3 [1], 102% with PEG-3 [2], 99% in the experiment with Rat fibroblasts (CREF) [3] and 99.3% with Rat fibroblasts (CREF) [4]. The activity in experiment [5] came out at 82.5%; in experiment [6], 86%.
With `O=C(CCl)N1c2ccccc2Sc2ccc3ccccc3c21`, the inhibition stood at 99.4% with PEG-3 [1], 101% with PEG-3 [2], 99.4% in the experiment with Rat fibroblasts (CREF) [3] and 99.6% in the experiment with Rat fibroblasts (CREF) [4].
As to `CC(=O)n1cc(N(C(=O)CCl)c2ccc(C)cc2)c2ccccc21`, the inhibition with PEG-3 [1] stood at 102%; in the experiment with PEG-3 [2], 99%; with Rat fibroblasts (CREF) [3] it was 99.7%; in the experiment with Rat fibroblasts (CREF) [4], 95.3%. In addition, the activity turned out to be 99.6% in experiment [5] and 99.7% in experiment [6].
Turning to `Cc1c([N+](=O)[O-])cc(N2C(=O)C=CC2=O)cc1[N+](=O)[O-]`, the inhibition with PEG-3 [1] stood at 102%; in the experiment with PEG-3 [2], 102%; in the experiment with Rat fibroblasts (CREF) [3], 99.5%; in the experiment on Rat fibroblasts (CREF) [4], 100%.
For `O=C(N/N=C/c1c(O)ccc2ccccc12)c1ccc(CO)nc1`, the inhibition with PEG-3 [1] was 51.6%; with PEG-3 [2], 60.4%; in the experiment on Rat fibroblasts (CREF) [3], 54%; in the experiment with Rat fibroblasts (CREF) [4] it was 47.6%.
Turning to `CN(C)c1ccc(/C=C/c2nc3ccccc3s2)cc1`, the inhibition with PEG-3 [1] stood at 94.8%; with PEG-3 [2], 89.3%; in the experiment with Rat fibroblasts (CREF) [3], 96.6%; in the experiment with Rat fibroblasts (CREF) [4], 94.9%.
Consider `O=C(N/N=C/c1cccs1)c1n[nH]c2c1CCCC2`, for which the inhibition is 99.5% with PEG-3 [1], 94.8% in the experiment with PEG-3 [2], 96.4% in the experiment with Rat fibroblasts (CREF) [3] and 96.8% in the experiment on Rat fibroblasts (CREF) [4]. For the same molecule, the activity in experiment [5] was found to be 81%; in experiment [6], 84.2%.
For `Cc1cc(C(=O)CN2C(=O)c3ccccc3S2(=O)=O)c(C)n1-c1ccccc1`, the inhibition with PEG-3 [1] was 98.9%; with PEG-3 [2], 98%; in the experiment on Rat fibroblasts (CREF) [3], 90.6%; in the experiment with Rat fibroblasts (CREF) [4], 89.8%.
As for `CC(=O)Nc1ccc(NC(=O)c2nc(S(=O)(=O)Cc3cccc(C)c3)ncc2Cl)cc1`, the inhibition with PEG-3 [1] turned out to be 102%; with PEG-3 [2] it was 97.4%; with Rat fibroblasts (CREF) [3] it was 100%; in the experiment with Rat fibroblasts (CREF) [4], 100%; in experiment [7] it was 76.1%; in experiment [8], 85.4%. Also, the activity in experiment [5] was found to be 56.4%; in experiment [6] it was 99.4%.

Source of the values: PubChem BioAssay.
